Screens: PubChem, National Center for Advancing Translational Sciences (NCATS)
Most compounds without a hit are left out; they make up all but 8.7% or so of the library.
Pf growth 96h – Primary qHTS for delayed death inhibitors of the malarial parasite plastid, 96 hour incubation | P. falciparum luciferase reporter growth, 96 h | Potency, µM (series often up to 28.7 µM), for the others: top-dose activity change, negative = inhibition, hits mostly inhibitors | 320,000 tested, 6.9% active | AID 504834, 2011
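P. falciparum expressing integrated firefly luciferase, in erythrocytes at 2% hematocrit, 0.05% parasitemia, incubated with compounds 96 h at 37 C, 5% CO2. Growth inhibition read as loss of luminescence; two-generation exposure targets delayed-death apicoplast inhibitors.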
AMA1 RON2 block – qHTS for Inhibitors of AMA1-RON; Towards Development of Antimalarial Drug Lead: Primary Screen | AlphaScreen AMA1-biotinylated RON2 peptide binding | 360,000 tested, 0.2% active | Potency, µM (titrated, usually from 58.2 µM), for inactives: at the top dose activity change, negative = inhibition, hits mostly inhibitors | Plasmodium falciparum AMA1 (3D7) - RON2 peptide interaction | AID 720542, 2013;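 further: 0% = vehicle wells and -100% = peptide control; nearly all actives have a fitted effect of over 45% in size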
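AMA1 (3D7) with his tag at 25 nM final met compounds first, then biotinylated RON2 peptide at 25 nM; detection used donor plus acceptor beads, 10 µg/mL apiece, read by AlphaScreen after 30 min at room temperature.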
Vaccinia Venus – qHTS for Stage-Specific Inhibitors of Vaccinia Orthopoxvirus: Venus Reporter Primary qHTS. 330,000 tested, 0.46% active. Vaccinia virus Venus reporter expression, fluorescence. AID 720580, 2013. Potency, µM (series often up to 36.5 µM), for the others: at the top dose activity change, negative = inhibition, most hits filed as inhibitors; calls by dose curve; tested in A549 cells; further: nearly all actives have a fitted effect of over 30% in size
VACV mCherry inh – qHTS for Stage-Specific Inhibitors of Vaccinia Orthopoxvirus: mCherry Reporter Primary qHTS; Vaccinia virus mCherry reporter infection, fluorescence; Potency, µM (doses to about 36.5 µM), for the others: top-dose activity change, negative = inhibition, actives largely listed as inhibitors; 310,000 tested, 0.63% active; calls by dose curve; tested in A549 cells; further: nearly all actives have a fitted effect of over 35% in size
Pf growth 48h – Primary qHTS for delayed death inhibitors of the malarial parasite plastid, 48 hour incubation; P. falciparum luciferase growth in erythrocytes, 48 h; Potency, µM (titrated, usually from 28.7 µM), for the others: top-dose activity change, negative = inhibition, most hits filed as inhibitors; 310,000 tested, 5.9% active; AID 504832, 2011
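Compounds are pin-transferred into medium, infected erythrocytes (2% hematocrit, 0.1% parasitemia final) are added, and plates sit one parasite generation at 37 C in 5% CO2. Detection reagent is then added and luminescence measured.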
Numbers without * were called inactive; i = inactive; ? = inconclusive; . = no result given; [ ] = remark or other dose. Unless noted, the call rests on the fitted dose curve; in most records, active means well fitted curve in the direction sought with a large enough effect; inconclusive means small, poorly fitted or top-dose-only effect, or another doubt; inactive means no such curve, though single readings can be large; an effect the other way counts as inactive or inconclusive. Unless noted, on the % scale 0 is the no-effect control and ±100 the full control effect; potency means the concentration at half of the fitted maximal effect.

SMILES	Pf growth 96h	AMA1 RON2 block	Vaccinia Venus	VACV mCherry inh	Pf growth 48h
CCn1ccnc1CNC(=O)C1CCC(=O)N(Cc2cccc(C(F)(F)F)c2)C1 (centres undefined)	-92.4%	84.6%	.	.	6.0%
O=C(Nc1ccccc1)N(CCCN1CCOCC1)Cc1ccccc1F	-29.7%	3.6%	-8.5%	.	-12.5%
COc1ccc(Cc2cnc(N)nc2N)cc1OC	3.79µM*	.	-11.8%	-8.7%	2.39µM*
CN(C(=O)c1ccc(NC(=O)Cc2cccc(NC(=O)C3CCCN(C(=O)C4CCCCC4)C3)c2)cc1)C1CCCC1 (centres undefined)	?	13.6%	-15.2%	i	?
CN(c1ccc(C(=O)NC2CC2)cc1)S(=O)(=O)c1ccccc1	.	4.3%	-6.7%	-12.0%	4.65µM*
CCOc1ccc(CN2C(=O)c3ccccc3Sc3ccc(C(=O)NCc4ccc5c(c4)OCO5)cc32)cc1	.	.	-10.0%	-16.6%	.
Cc1ccc2cc(/C=N/Nc3nc4ccccc4[nH]3)c(Cl)nc2c1	?	75.9%	-2.2%	i	0.738µM*
CCOc1ccccc1NC(=O)CSc1ccc([N+](=O)[O-])cc1	2.33µM*	-11.7%	2.1%	6.1%	2.94µM*
Nc1nc(-c2ccc(S(=O)(=O)N3CCCCC3)cc2)cs1	13.1µM*	-4.0%	.	.	?
CCOc1cccc(=O)c2c(C)n(Cc3ccccc3)c(C)c12	27.0%	-4.1%	.	.	?
Cc1ccc(/C=N\Nc2nc3ccc(Cl)cc3[nH]2)o1	2.33µM*	80.4%	?	?	2.62µM*
Cc1nn(C)c(C)c1CCC(=O)N1CCCC(Nc2ccc(C(C)C)cc2)C1 (centres undefined)	5.6%	-11.4%	.	.	-21.5%
COc1ccccc1N1CCN(C(=O)c2cc3c(=O)n(C)c4ccccc4c3n2C)CC1	7.38µM*	-2.2%	-9.0%	-28.8%	.
O=C(NCCCO)/C(=C/c1ccc(-c2cccc([N+](=O)[O-])c2)o1)NC(=O)c1ccccc1	21.2%	6.4%	0.8%	10.0%	?
CCN(CC)S(=O)(=O)c1ccc2oc(C(=O)NCc3ccc(F)cc3)c(C)c2c1	.	8.8%	.	.	8.28µM*
O=C(N/N=C/c1ccc(OC(=O)c2ccc(Br)cc2)cc1)c1ccncc1	47.7%	-19.1%	-17.0%	i	?
CC(Sc1ncnc2sccc12)C(=O)Nc1ccc(S(=O)(=O)N2CCOCC2)cc1 (centres undefined)	.	-11.7%[11.6 µM]	?	15.8µM*	.
O=C(NCCOc1ccccc1F)C1CCC(=O)N(CCc2cccc(F)c2)C1 (centres undefined)	14.7µM*	4.2%	-18.0%	-18.2%	?
CCn1c(=O)c(CCC(=O)NCC2CCCO2)c(C)c2c(C)nn(-c3ccc(C)cc3)c21 (centres undefined)	-16.3%	3.2%	.	.	5.22µM*
COc1ccc(-n2c(SCC(=O)NCc3ccco3)nc3sc4c(c3c2=O)CCN(C)C4)cc1	?	-12.9%	.	.	?
CN(CC(=O)Nc1cccc(F)c1)C(=O)c1cn(-c2ccccc2)nc1-c1ccc(Cl)cc1	?	-7.2%	.	.	14.7µM*
COc1ccc(-n2c(=O)c3c4c(sc3n(Cc3cc(C)ccc3C)c2=O)CN(C(C)=O)CC4)c(OC)c1	.	.	-19.2%	?	.
CCc1ccc(NC(=O)CCCN2C(=S)NC(C)(C)CC2C)cc1 (centres undefined)	1.85µM*	-0.1%	-9.9%	-11.1%	?
C=CCOC(=O)C1=C(C)OC(N)=C(C#N)C1c1ccc2c(c1)OCO2 (centres undefined)	10.4µM*	-2.6%	-7.5%	.	-26.8%
CCOC(=O)C1CCN(C(=O)C2CCN(S(=O)(=O)c3c(C)noc3/C=C/c3ccc(C)cc3)CC2)CC1	.	.	-14.6%	-17.7%	.
SMILES	Pf growth 96h	AMA1 RON2 block	Vaccinia Venus	VACV mCherry inh	Pf growth 48h
O=C(O)C1C2C=CC(C2)C1C(=O)NCc1cccs1 (centres undefined)	4.15µM*	-0.3%	5.8%	8.7%	-1.4%
Cc1ccccc1OC(=O)CSc1nnc(-c2ccc3c(c2)OCO3)o1	.	.	-1.0%	-8.0%	.
COC(=O)C1CCN(Cc2ccc3c(c2)CN(C(=O)c2cc(C4CC4)on2)CCO3)CC1	.	.	8.7%	-3.3%	.
Cc1ccc(S(=O)(=O)N2CCN(C(=O)c3n[nH]c(=O)c4ccccc34)CC2)cc1	-25.3%	0.0%	.	.	0.0%
CCOC(=O)c1c(C)[nH]c(N=Nc2ccccc2)c1C	9.5%	12.6µM*	-18.4%	.	.
C#CCOCCOCCOCCNc1nc(N2CCN(C(=O)C(Cc3ccc(O)cc3)n3cc(C(N)C(C)CC)nn3)CC2)nc(N2CCN(C(=O)C(Cc3ccc(O)cc3)n3cc(C(N)C(C)CC)nn3)CC2)n1 (centres undefined)	9.28µM*	-5.1%	-11.2%	i	9.28µM*
CCCCSc1nnc2c(n1)OC(c1ccc(Br)s1)N(C(C)=O)c1ccccc1-2 (centres undefined)	.	.	-2.7%	i	.
COc1ccc(C(=O)Nc2ccc(N(C)Cc3ccccc3)c(C(=O)O)c2)cc1	.	.	-5.5%	-9.8%	.
Clc1nc(N2CCOCC2)ncc1Br	1.85µM*	-10.6%	-11.8%	-0.7%	2.62µM*
CC(=O)Nc1nc2ccccc2n1CCOc1ccccc1Cl	12.0%	23.9%	.	.	3.7µM*
Cc1ccccc1OCCC(=O)N(Cc1ccccc1)c1c(N)n(Cc2ccccc2)c(=O)[nH]c1=O	?	10.8%	-21.3%	-10.5%	?
CN(CC(=O)NC(=O)NCc1ccccc1)Cc1ccc(Cl)cc1	48.9%	15.6%	-15.5%	-14.3%	14.6%
COc1ccc(N2C(=O)[C@@H]3[C@H](C2=O)[C@H](C(C)=O)N2c4ccccc4C=C[C@@H]32)cc1	?	-6.5%	0.4%	i	?
O=C(Nc1ccc(F)c(F)c1)c1ccc(-n2cncn2)c([N+](=O)[O-])c1	?	5.7%	.	.	?
O=C(CNC(=O)c1ccco1)N/N=C/c1ccccc1[N+](=O)[O-]	0.928µM*	3.1%	.	.	8.3%
CCN(CC)C(=O)Cn1c(C)c(/C=C/c2cc[n+](C)cc2)c2ccccc21	?	11.4%	.	.	1.65µM*
Cc1c(C(=O)NCC2(N3CCCCC3)CCCC2)cnn1-c1nccc(-c2ccccc2F)n1	.	.	34.9%	12.1%	.
COc1cc(NC(=O)c2cnc(N)s2)cc(C(=O)Nc2cccc(C(F)(F)F)c2)c1	3.29µM*	?	?	?	2.62µM*
FC(F)(F)c1ccc2c(c1)n(Cc1ccccc1)c1[n+]2CCCCC1	?	-2.1%	-5.6%	i	6.57µM*
